Bioassay records as filed in PubChem.
The list is not random: actives were taken first. Their share in the collection is about 19%.
IL1B secr inh: blocks inflammasome-driven IL-1 beta release | THP-1 LPS/ATP IL-1B secretion, AlphaLISA, 16 h; active compounds read low | activity change, % at 57.5 µM | hit rate 4.7% among 360,000 | AID 743279; in the data active = activity change below about -50%; inconclusive = mostly about -30% to -49%; note: % is set by controls: 0 for no effect and ±100 for the full control effect
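THP-1 cells pretreated 1 hr with compounds (up to 57.5 uM final), then stimulated with LPS (250 ng/mL final) plus ATP (1.25 mM final); secreted IL-1B measured by AlphaLISA after 16 hr, decreased signal indicating inhibition.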
DT40 TDP1 no CPT: qHTS for Inhibitors of human tyrosyl-DNA phosphodiesterase 1 (TDP1): qHTS in cells in absence of CPT | Potency, µM (series often up to 46.2 µM), for the others: at the highest dose activity change, negative = growth inhibition, hits mostly inhibitors | DT40 Tdp1-/- hTDP1 cells, no CPT, ATP luminescence, 48 h | hit rate 15% among 420,000; note: potency is the fitted concentration of half-maximal effect; % is set by controls: 0 for no effect and ±100 for the full control effect; nearly all actives have a fitted effect of over 55% in size
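Camptothecin absent (DMSO only). Human TDP1-complemented DT40 knockout cells, 400 cells/well, 37 °C for minimum 48 hr; ATP measured via CellTiter-Glo, 30 min dark incubation, luminescence.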
TDP1 block: blocks human tyrosyl-DNA phosphodiesterase 1; recombinant TDP1, AlphaScreen DNA substrate cleavage; hit rate 0.28% among 350,000; AID 485290; Q9NUW8; Potency, µM (series often up to 130 µM), without a hit: at the highest dose activity change, negative = inhibition, actives largely listed as inhibitors; note: potency is the fitted concentration of half-maximal effect; % is set by controls: 0 for no effect and ±100 for the full control effect; nearly all actives have a fitted effect of over 40% in size
Target sequence (Q9NUW8 whole entry, looked up): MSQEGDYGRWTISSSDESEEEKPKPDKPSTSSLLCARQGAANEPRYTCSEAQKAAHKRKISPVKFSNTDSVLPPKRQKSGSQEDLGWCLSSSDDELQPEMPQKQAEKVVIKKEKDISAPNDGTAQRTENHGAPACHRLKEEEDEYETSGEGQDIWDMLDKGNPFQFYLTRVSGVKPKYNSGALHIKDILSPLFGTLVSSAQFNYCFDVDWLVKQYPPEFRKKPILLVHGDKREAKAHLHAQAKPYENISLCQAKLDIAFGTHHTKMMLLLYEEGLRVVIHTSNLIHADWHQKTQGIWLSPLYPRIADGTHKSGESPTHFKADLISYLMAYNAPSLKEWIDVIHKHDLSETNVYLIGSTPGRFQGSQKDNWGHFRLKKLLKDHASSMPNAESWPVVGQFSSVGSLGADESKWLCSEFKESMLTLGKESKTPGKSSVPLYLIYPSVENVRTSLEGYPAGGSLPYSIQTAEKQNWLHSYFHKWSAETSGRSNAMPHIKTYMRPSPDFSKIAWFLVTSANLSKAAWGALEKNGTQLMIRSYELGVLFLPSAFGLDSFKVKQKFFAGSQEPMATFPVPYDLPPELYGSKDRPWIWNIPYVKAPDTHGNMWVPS
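Recombinant E. coli-expressed Tdp1 (1 nM) preincubated with compound 15 min at RT, then 5'-biotin/3'-phosphotyrosine-FITC DNA substrate (15 nM) added for 5 min. AlphaScreen beads (10 ug/ml) added, 10 min RT; tyrosine-FITC cleavage read as signal loss.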
TGFb inhibitor: blocks TGF-b signaling; HepG2 CAGA-GFP TGF-b/SMAD3 reporter, GFP fluorescence, 18 h; TGF-beta stimulated, 500 pg/mL final; Potency, µM (doses to about 46.1 µM), without a hit: at the top dose activity, negative = inhibition, hits mostly inhibitors; hit rate 1.2% among 410,000; AID 588855; note: potency is the fitted concentration of half-maximal effect; % is set by controls: 0 for no effect and ±100 for the full control effect; nearly all actives have a fitted effect of over 65% in size
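First, reporter cells (HEPG2 CAGA-GFP) rested 2 h at 37 degrees C. Next, compounds were pinned in and TGF-beta added to 500 pg/mL final. After 18 h, GFP was imaged per cell and summed per well.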
TDP1 cell CPT: DT40-hTDP1 cell growth loss with CPT; chicken DT40 Tdp1-/-;hTDP1 cells + 20 nM CPT, ATP luminescence, 48 h; Potency, µM (highest dose often 46.2 µM), for inactives: at the top dose activity change, negative = growth inhibition, usual class: inhibitors; hit rate 12% among 420,000; note: potency is the fitted concentration of half-maximal effect; % is set by controls: 0 for no effect and ±100 for the full control effect; nearly all actives have a fitted effect of over 55% in size
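Chicken DT40 Tdp1-/- cells stably complemented with human TDP1 were seeded at 400 cells/well in medium containing 20 nM camptothecin, exposed to pin-transferred compounds, and grown at 37 °C for at least 48 hr. Viability was read as ATP luminescence.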
HepG2 tox: counter-screen for TGF-b inhibitors: cytotoxicity in HepG2 cells. HepG2 CAGA-GFP viability, ATP luminescence, 18 h. Potency, µM (doses to about 46.1 µM), for the others: top-dose activity change, negative = cytotoxicity, usual class: cytotoxic. hit rate 0.76% among 410,000. AID 588856; note: potency is the fitted concentration of half-maximal effect
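CellTiter-Glo luminescence gave cytotoxicity after 18 hours at 37 degrees C. The cells were HepG2 CAGA-GFP in 1% FBS DMEM, stimulated with 500 pg/mL TGF-beta after compound addition. %Activity was normalised to no-cell wells (complete cell-killing) and DMSO (no toxicity), and curves were fitted and classified.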
The depositor's hits bear a star; [ ] = remark or other dose. Unless noted, calls come from the whole dose curve; as a rule, active = well fitted curve in the direction sought with a large enough effect; inconclusive = small, poorly fitted or top-dose-only effect, or another doubt; inactive = no such curve, though single readings can be large; an effect the other way counts as inactive or inconclusive.

Results for C[C@@H](C(=O)Nc1nc(-c2ccccn2)cs1)N1C(=O)C2CCCCC2C1=O (some centres not stated) ?
IL1B secr inh: 69; DT40 TDP1 no CPT: inconclusive; TDP1 block: -8%; TGFb inhibitor: -20%; TDP1 cell CPT: inconclusive; HepG2 tox: -8%

How did O=C(/C=C/c1cccc([N+](=O)[O-])c1)c1ccc2c(c1)OCCO2 do in these assays?
IL1B secr inh: 0; DT40 TDP1 no CPT: 18µM*; TDP1 block: 5%; TGFb inhibitor: inconclusive; TDP1 cell CPT: inconclusive; HepG2 tox: -31%

Results for COc1cccc(Cn2c(=O)n(CCc3ccccc3)c(=O)c3c2c2cc(OC)ccc2n3C)c1 ?
DT40 TDP1 no CPT: -21%; TDP1 block: 3%; TGFb inhibitor: 0%; TDP1 cell CPT: 1%; HepG2 tox: -1%

What do the screens show for `COc1cccc(C(=O)Nc2cccc(NC(=O)c3ccccc3Cl)c2)c1`?
IL1B secr inh: inconclusive; DT40 TDP1 no CPT: inconclusive; TGFb inhibitor: -23%; TDP1 cell CPT: inconclusive; HepG2 tox: -19%

Results for CC(=O)Nc1ccc(NC(=O)C(C)c2cccc(C(=O)c3ccccc3)c2)cc1 (configuration not stated) ?
IL1B secr inh: -4; DT40 TDP1 no CPT: -26%; TDP1 block: 3%; TGFb inhibitor: 3%; TDP1 cell CPT: 18%; HepG2 tox: 7%

What do the screens show for `CCOCCCNC(=O)c1ccc(NC(=O)N2CCCCc3ccccc32)cc1`?
DT40 TDP1 no CPT: inconclusive; TDP1 block: 3%; TGFb inhibitor: -22%; TDP1 cell CPT: inconclusive; HepG2 tox: 0%

How did CCOc1ccccc1NC(=O)Cn1nnc2sc3c(c2c1=O)CCC(C(C)(C)C)C3 (configuration not stated) do in these assays?
DT40 TDP1 no CPT: 5.2µM*; TDP1 block: 5%; TGFb inhibitor: 0%; TDP1 cell CPT: 15µM*; HepG2 tox: 1%

What do the screens show for `O=C(CSc1nc2ccccc2c(=O)n1-c1ccccc1)N1CCc2ccccc2C1`?
IL1B secr inh: -16; DT40 TDP1 no CPT: 16µM*; TDP1 block: 3%; TGFb inhibitor: inconclusive; TDP1 cell CPT: 26µM*; HepG2 tox: -3%

What do the screens show for `Cc1ccc(S(=O)(=O)NCc2ccccc2NS(=O)(=O)c2ccc(C)cc2)cc1`?
IL1B secr inh: 8; DT40 TDP1 no CPT: inconclusive; TDP1 cell CPT: inconclusive

How did COc1cccc(N2CCN(C(=O)CN3CCSc4ccc(S(=O)(=O)N(C)C)cc43)CC2)c1 do in these assays?
TDP1 block: 3%; TGFb inhibitor: 23%; HepG2 tox: -12%

How did CCOC(=O)C1(Cc2ccccc2)CCCN(Cc2ccccn2)C1 (configuration not stated) do in these assays?
IL1B secr inh: 14; DT40 TDP1 no CPT: inconclusive; TDP1 block: 1%; TGFb inhibitor: 11%; TDP1 cell CPT: inconclusive; HepG2 tox: 4%

Results for CCc1nnc2c(N3CCN(c4cccc(C)c4)C(C)C3)nc3ccccc3n12 (configuration not stated) ?
DT40 TDP1 no CPT: inconclusive; TDP1 block: -3%; TGFb inhibitor: -14%; TDP1 cell CPT: 21µM*; HepG2 tox: -21%

What do the screens show for `COc1ccc(Cl)cc1NC(=O)CSc1nc(-c2ccccc2)c2ccccc2n1`?
DT40 TDP1 no CPT: 21µM*; TDP1 block: 0%; TGFb inhibitor: -20%; TDP1 cell CPT: 7.3µM*; HepG2 tox: -9%
